Test results published in PubChem BioAssay.
“And” between values parts separate entries of the source, which are not always exact repeats. Equal entries are not always repeated. The source made the active and inactive calls.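 How the source made its calls, unless noted: active means thallium flux through the channel raised or lowered by more than 3 SD from vehicle-only wells, actives on both sides; inactive means the rest.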

Assays:
[1] = P. berghei load reduction in hepatocytes – cell-based, HepG2, luciferase luminescence, HepG2 viability, primary screen (AID 624349; in the data active means parasite load remaining mostly below about 12%, no sharp cut-off; inactive means mostly above about 10%;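 further: 100% = mean of DMSO negative control wells on the same plate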); conditions: P. berghei liver stage in HepG2, luciferase luminescence, concentration not given here; parasite load remaining: stronger effect = lower value; viability: measured here: HepG2 viability without parasites
[2] = signal quenchers or enhancers, Cy5 substrate/SSB – biochemical, NIH Clinical Collection, E. coli SSB, artefact control for HCV NS3 helicase inhibitor project (AID 743268; call rule not given here); conditions: Cy5-oligo bound E. coli SSB, fluorescence interference
[3] = test system: Hepatitis C virus NS3 helicase; assay: blockers of NS3h binding to DNA – biochemical, fluorescence polarization, NIH Clinical Collection, primary screen (AID 743270; call rule not given here); conditions: NS3 helicase binding to Cy5-dT15 DNA, stronger effect = higher value, concentration not given here
[4] = target: Single-stranded DNA-binding protein (Escherichia coli (strain K12)) (UniProt P0AGE0); assay: SSB-ssDNA binding inhibitors – biochemical, fluorescence polarization, NIH Clinical Collection, counter-screen for HCV NS3 helicase inhibitor project (AID 743271; in the data active means inhibition above about 28%); conditions: E. coli SSB-DNA binding, stronger effect = higher value, concentration not given here
[5] = compounds distorting NS3 helicase fluorescence signal – biochemical, NIH Clinical Collection, artefact control for HCV NS3 helicase inhibitor project (AID 743272; call rule not given here;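 further: HCV NS3 helicase with a Cy5 labelled single stranded DNA probe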); conditions: fluorescence interference counterscreen, HCV NS3 helicase assay; stronger effect = lower value
[6] = test system: Neuropilin-2 / VEGF-C interaction (human); assay: small molecules blocking Neuropilin-2/VEGF-C interaction – biochemical, microplate binding format, z-score (AID 743281; call rule not given here); conditions: microplate NRP2/VEGF-C binding assay; stronger effect = lower value
[7] = test system: F380Y; assay: BK channel mutant inhibitors and activators – cell-based, U2OS BacMam, thallium flux, beta subunits, selectivity assay, profiling panel (AID 1259406); conditions: U2OS BacMam BK variants, at 30 µM;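 further: initial slope of Thallos dye fluorescence rise after thallium is added; log ratio against the mean of 0.3% DMSO vehicle wells on the same plate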
[8] = test system: F380Y/beta1; assay: as above; conditions: U2OS BacMam BK variants, at 30 µM
[9] = test system: F380Y/beta2Delta; assay: as above; conditions: U2OS BacMam BK variants, at 30 µM
[10] = test system: F380Y/beta4; assay: as above; conditions: U2OS BacMam BK variants, at 30 µM
[11] = target: Calcium-activated potassium channel subunit alpha-1 (Homo sapiens) + Leucine-rich repeat-containing protein 26 (Homo sapiens) (UniProt Q12791+Q2I0M4); assay: as above; conditions: U2OS BacMam BK variants, F380Y/Slo1WT/gamma1, at 30 µM
[12] = test system: R275C; assay: as above; conditions: U2OS BacMam BK variants, at 30 µM
[13] = test system: R275C/beta1; assay: as above; conditions: U2OS BacMam BK variants, at 30 µM
[14] = test system: R275C/beta2Delta; assay: as above; conditions: U2OS BacMam BK variants, at 30 µM
[15] = test system: R275C/Slo1WT/beta2; assay: as above; conditions: U2OS BacMam BK variants, at 30 µM
[16] = modulation of C. elegans fzo-1 (AID 1259413; call rule not given here;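 further: fzo-1 mutant C. elegans worms in liquid wells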); conditions: C. elegans fzo-1 modulator screen, mean read-out; stronger effect = higher value
[17] = viability loss with induced miR-34 in A549 – imaging, A549 dox-inducible miR-34, nuclei and caspase counts, primary screen (AID 1347080;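 active means compounds whose cell count with miR-34 switched on is under 0.7 times the count with it off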); conditions: A549 miR-34 inducible, Hoechst nuclei count, 48 h
[18] = galactose survival enhancers in mitochondrial complex I cybrids – cell-based, galactose medium, ATP luminescence, primary screen (AID 1645843;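 active means z-score of at least 1.8 in each of two replicates, scored against plate mean and spread of sample wells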;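 further: positive z means more ATP and so rescue of galactose-driven cybrid death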); conditions: complex I mutant cybrid cells, 72 h, stronger effect = higher value
[19] = test system: Aerobactin synthetase IucA (Klebsiella pneumoniae hvKP1); assay: IucA enzyme inhibition, primary screen, biochemical, Spectrum library (AID 1346200; call rule not given here;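 further: 100% = wells without compound and 0% = wells lacking enzyme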); conditions: malachite green pyrophosphate, A620, at 8 µM, stronger effect = lower value
[20] = measured here: relative caspase fold change +Dox/-Dox
[21] = measured here: total cells with miR-34 induction, stronger effect = lower value
[22] = measured here: total cells without miR-34 induction

Calcium-activated potassium channel subunit alpha-1 (Homo sapiens) + Leucine-rich repeat-containing protein 26 (Homo sapiens), sequence (Q2I0M4 whole entry, looked up, one chain of several): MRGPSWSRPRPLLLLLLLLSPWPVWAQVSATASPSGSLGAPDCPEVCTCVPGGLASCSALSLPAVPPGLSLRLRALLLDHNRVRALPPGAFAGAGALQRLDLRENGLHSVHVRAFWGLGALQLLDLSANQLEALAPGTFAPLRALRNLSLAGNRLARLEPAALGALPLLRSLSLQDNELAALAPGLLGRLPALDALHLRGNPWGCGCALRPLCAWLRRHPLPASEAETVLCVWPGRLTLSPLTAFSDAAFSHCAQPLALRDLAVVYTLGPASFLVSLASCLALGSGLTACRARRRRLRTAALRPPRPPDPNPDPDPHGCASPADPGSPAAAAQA

CN1CC[C@@H](c2ccc(F)cc2)[C@H](COc2ccc3c(c2)OCO3)C1
inactive: parasite load remaining [1] 84.5% | fluorescence ratio [2] 1.01 | inhibition [3] 2.77% | inhibition [4] 0.67% | fluorescence ratio [5] 0.93 | z-score [6] -0.473 | log fold change Tl+ flux [7] 0.106 | log fold change Tl+ flux [8] 0.0692 | log fold change Tl+ flux [9] 0.045 | log fold change Tl+ flux [11] -0.0237 | log fold change Tl+ flux [12] -0.0665 | log fold change Tl+ flux [14] 0.0265 | log fold change Tl+ flux [15] -0.033
active: log fold change Tl+ flux [10] 0.102 | log fold change Tl+ flux [13] 0.146
65.3%: viability [1]

c1ccc(Cn2ccnc2)cc1
0.727: fold change [17, 20]
inactive: parasite load remaining [1] 66.3% | fluorescence ratio [2] 0.9 | inhibition [3] -1.09% | inhibition [4] 1.97% | fluorescence ratio [5] 0.88 | z-score [6] 0.238 | mean signal [16] 248 | fold change ([17]; stronger effect = lower value) 1.24 | z-score [18] 0.075 | log fold change Tl+ flux [7] 0.0263 | log fold change Tl+ flux [8] -0.0465 | log fold change Tl+ flux [9] -0.0252 | log fold change Tl+ flux [10] -0.0022 | log fold change Tl+ flux [11] -0.0094 | log fold change Tl+ flux [12] -0.0227 | log fold change Tl+ flux [13] -0.0133 | log fold change Tl+ flux [14] -0.00773 | log fold change Tl+ flux [15] -0.0321
8900: cell count [17, 21]
7170: cell count [17, 22]
67.7%: viability [1]

Cc1ccc(-c2nc3ccc(C)cn3c2CC(=O)N(C)C)cc1
inactive: parasite load remaining [1] 37% and 120% | fluorescence ratio [2] 1.04 | inhibition [3] -1.98% | inhibition [4] -2.41% | fluorescence ratio [5] 1.01 | z-score [6] -0.569 | mean signal [16] 258 | activity remaining [19] 101% | fold change ([17]; stronger effect = lower value) 0.956 | z-score [18] 1.03 | log fold change Tl+ flux [7] -0.0187 | log fold change Tl+ flux [8] 0.0272 | log fold change Tl+ flux [9] 0.00568 | log fold change Tl+ flux [10] -0.00795 | log fold change Tl+ flux [11] -0.0144 | log fold change Tl+ flux [12] -0.0227 | log fold change Tl+ flux [13] -0.0502 | log fold change Tl+ flux [14] -0.00561 | log fold change Tl+ flux [15] 0.00818
9550: cell count [17, 22]
9130: cell count [17, 21]
80.3% and 64.4%: viability [1]
2.59: fold change [17, 20]

CN1CC[C@@]23CCCC[C@@H]2[C@@H]1Cc1ccc(O)cc13
inactive: parasite load remaining [1] 97.8% | fluorescence ratio [2] 0.99 | inhibition [3] -1.98% | inhibition [4] -3.18% | fluorescence ratio [5] 0.91 | z-score [6] -0.569 | mean signal [16] 229 | log fold change Tl+ flux [7] 0.0229 | log fold change Tl+ flux [9] 0.00585 | log fold change Tl+ flux [11] 0.0222 | log fold change Tl+ flux [12] 0.00894 | log fold change Tl+ flux [13] 0.0266 | log fold change Tl+ flux [14] 0.00635
68.2%: viability [1]
